Among all 350,000 compounds or so, about 31,000 (8.9%) were called active. Roughly 15% stayed inconclusive and do not appear here. The call rests on the fitted dose curve; in most records, active means well fitted inhibition curve with a large enough effect; inconclusive means small, poorly fitted or top-dose-only effect; inactive means no such curve, though single readings can be large or run the other way. What follows is part of a selection rich in actives, with near analogues and random picks from the rest. Where a call stands in place of a potency, no number is given.
Potency means the concentration at half of the fitted maximal effect.

Histone-lysine N-methyltransferase EHMT2 (Homo sapiens), sequence (Q96KQ7 913-1193 limits assumed): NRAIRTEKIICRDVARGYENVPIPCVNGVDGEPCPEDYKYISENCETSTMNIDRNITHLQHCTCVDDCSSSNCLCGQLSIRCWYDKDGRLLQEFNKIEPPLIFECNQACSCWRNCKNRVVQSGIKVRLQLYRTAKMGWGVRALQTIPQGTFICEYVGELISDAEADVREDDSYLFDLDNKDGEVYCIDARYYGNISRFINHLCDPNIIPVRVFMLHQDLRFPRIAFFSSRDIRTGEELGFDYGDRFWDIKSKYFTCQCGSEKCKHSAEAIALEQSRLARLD

In the assay the target is Histone-lysine N-methyltransferase EHMT2 (Homo sapiens) (UniProt Q96KQ7). As to the kind of experiment: qHTS Assay for Inhibitors of Histone Lysine Methyltransferase G9a. Further: nearly all actives have a fitted effect of over 75% in size. To be noted: G9a H3K9 monomethylation, AlphaScreen, 2 h; series mostly up to 59 µM. A digest of the protocol:
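Using a bead-based AlphaScreen, monomethylated H3K9 product from 2 h room-temperature reactions (G9a 20 nM, peptide 500 nM, SAM 20 uM) was detected with 0.5 ug/mL rabbit anti-H3K9me1 antibody.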
Background: Quantitative high-throughput screening tests each substance at several concentrations.
Regarding `O=C(c1ccc2c(c1)N(Cc1ccccc1)C(=O)c1ccccc1S2(=O)=O)N1CCC(Cc2ccccc2)CC1`, the Potency result is “inactive”.
Same read-out and setting: the result for `S=c1[nH]nc(-c2ccco2)n1/N=C/c1ccccc1` reads 1.58 µM (active).
On the same count and under the same terms, the result for `Cc1ccccc1OCC(=O)NNC(=O)c1ccc(-n2cncn2)c([N+](=O)[O-])c1` reads “inactive”; that for `CCOC(=O)c1ccc(NC(=O)Cn2c(=O)cc(C)c3c(C)nn(-c4cccc(F)c4)c32)cc1`, “inactive”; that for `Cc1nn(-c2ccccc2)c(C)c1NC(=O)COc1ccc(Cl)cc1Cl`, “inactive”.
Same read-out and setting: under `CCOC(=O)c1scc(-c2ccc(C)cc2)c1S(=O)(=O)Nc1cc(C)ccc1C` stands “inactive”; under `COC(=O)c1ccccc1NC(=O)Cn1c(=O)n(-c2cccc(C(F)(F)F)c2)c(=O)c2c(C)c(C)sc21`, “inactive”; under `CCN(CC)C(=O)c1sc(NC(=O)c2ccco2)c(C#N)c1C`, “inactive”.
Regarding `CC1(C)Cc2c(sc3nc(SCC(=O)NCc4ccccc4)n(-c4ccccc4)c(=O)c23)CS1`, the Potency entry is “inactive”.
The same measure, in the same setting: the result for `COc1ccc(C(CCN(Cc2ccc(OC)c(OC)c2)C(=O)CCl)c2ccccc2)cc1` (stereo not drawn) reads 50.1 µM (active).
Same read-out and setting: the result for `CC(=O)Nc1cccc(C(=O)OCC(=O)c2ccc3c(c2)OCO3)c1` reads “inactive”; that for `Cc1ccc(Cl)cc1NC(=O)/C(C#N)=C\c1cn(Cc2ccc(F)cc2)c2ccccc12`, “inactive”; that for `CC(C)c1c(O)nc(SCCOc2ccc(Cl)cc2)[nH]c1=O`, “inactive”.
Regarding `CCN(C(=O)Cc1c(C(=O)O)n(CC)c2ccccc12)c1ccccc1C`, the activity, negative = inhibition is 26.7% [at 0.501 µM] (inactive).
In the case of `COc1ccccc1N1CCN(C(=O)c2cc(-c3ccc(Cl)c(Cl)c3)on2)CC1`, the Potency result was “inactive”.
Turning to `CCOC(=O)c1ccc(NC2=CC(c3ccc(OCC)cc3)N(c3ccc(C(=O)OCC)cc3)C2=O)cc1` (stereo not drawn), the Potency result was “inactive”.
The same measure, in the same setting: the result for `COc1ccc(N2CCN(c3ccc([N+](=O)[O-])cc3Cl)CC2)cc1` reads 7.94 µM (active).
Take `N#CC1=C(N)Oc2c(sc3ccccc23)C1c1ccco1` (stereo not drawn): the Potency is 39.8 µM (active).
With `CCN(CC)S(=O)(=O)c1ccc(N2CCOCC2)c(C(=O)O)c1`, the Potency entry was “inactive”.
Still for that read-out and setting: the result for `CCOc1ccc(Nc2nc(Cc3nnc(SCC(=O)NC4CCCC4)n3C)cs2)cc1` reads 28.2 µM (active).
The same measure, in the same setting: the result for `CCCNC(=O)c1ccc2c(c1)ncn2-c1ccc(C)cc1C` reads “inactive”; that for `CCOc1ccc(-n2c(SCC(=O)Nc3ccc(OC)cc3)nc3sc4c(c3c2=O)CCN(C)C4)cc1`, 39.8 µM (active); that for `CC(=O)c1ccccc1NC(=O)C1CC(=O)N(c2ccc3c(c2)OCCO3)C1` (stereo not drawn), “inactive”.
For `Cc1ccccc1CSc1nnc(-c2cccnc2)n1N`, the activity, negative = inhibition was 3.07% [at 12.7 µM] (inactive).
With `CCN1C(=NCCc2cccnc2)N[C@@H](c2ccccc2)C(C(=O)OC)=C1C`, the Potency was 44.7 µM (active).
The same measure, in the same setting: under `COc1ccccc1CNC(=O)c1ccc(CS(=O)c2ccccc2Cl)o1` (stereo not drawn) stands “inactive”.
Regarding `O=C(CCCCn1c(=O)c2ccccc2n(CC(=O)Nc2cccc(C(F)(F)F)c2)c1=O)NCc1ccc2c(c1)OCO2`, the Potency entry was “inactive”.
Same read-out and setting: under `CCOc1ccc(C(C)NC(=O)CN2C(=O)NC3(CCCCC3)C2=O)cc1OCC` (stereo not drawn) stands “inactive”.
As to `CCCCN(CC)C(=O)c1ccc2c(c1)OCO2`, the Potency entry is “inactive”.
`CC(=O)c1cccc(NC(=O)CSc2nc3c(c(=O)[nH]2)CCC3)c1`: the Potency entry is “inactive”.
The same measure, in the same setting: under `O=C1CCCN1C(=O)COc1ccc([N+](=O)[O-])cc1` stands “inactive”; under `CCOC(=O)N1CCN(Cc2nc3cc(NC(C)=O)ccc3n2C)CC1`, “inactive”.
The same measure, in the same setting: the result for `C1=C(N2CCOCC2)/C(=C/c2nc3ccccc3[nH]2)CC1` reads 20 µM (active); that for `Cc1cccc(Cn2c(SCc3ccc(C(=O)N4CCC(C)CC4)cc3)nc3ccncc32)c1`, “inactive”; that for `COc1cc(/C(=C/c2ccccc2)c2ccccc2)c2c(c1)oc1ccccc12`, “inactive”.
As to `Cc1cc(C)cc(OCC(=O)OCC(=O)NC2CCCC2)c1`, the activity, negative = inhibition is -28.2% [at 2.33 µM] (inactive).
Consider `COC(=O)c1cc(NC(=O)c2cnc(SC)nc2-c2ccccc2)cc(C(=O)OC)c1`, for which the Potency result is “inactive”.
`COc1cc2ccccc2cc1C(=O)N1CCOCC1`: the Potency entry was “inactive”.
Same read-out and setting: under `COc1ccc(-c2nc3ccccc3s2)cc1NC(=O)COc1ccccc1C` stands “inactive”.
On to `C/C(=N\Nc1ncc(Cl)cc1Cl)c1cccs1`, for which the activity, negative = inhibition was -2.14% [at 102 µM] (inactive).
For the molecule `CCOc1ccccc1C(=O)NC1(C(F)(F)F)C(=O)Nc2c1c(=O)[nH]c(=O)n2-c1ccc(F)cc1` (stereo not drawn), the Potency result is “inactive”.
As to `COc1ccc(OC)c(CNC(=O)Cn2nc(C)c3c(C)n(-c4ccccc4)nc3c2=O)c1`, the Potency result is “inactive”.
On to `CC(=O)Nc1ccc(NC(=O)CSc2nnc3c4cc(Br)ccc4n(C)c3n2)cc1`, for which the Potency result is “inactive”.
As for `CCN(CC)CCCNC(=O)c1cc2c(=O)[nH]c3ccc(C)cc3c2s1`, the Potency result is “inactive”.
Turning to `COc1ccc(NC(=O)CCCC(=O)c2ccccc2)cc1`, the Potency result is “inactive”.
With `COc1ccc(CN2C(=O)C(NC(=O)c3cccc(C)c3)(C(F)(F)F)N=C2c2ccccc2)cc1` (stereo not drawn), the Potency result was “inactive”.
The same measure, in the same setting: under `CCOC(=O)c1c(NC(=O)CSc2nnc(C)c(=O)[nH]2)sc2c1CCC2` stands “inactive”; under `CCN1C(=O)c2cccc3c(N)ccc1c23`, 39.8 µM (active).
The same measure, in the same setting: the result for `CCOc1ccc(NC(=O)CCc2c(C)nn(-c3ccc(N4CCCC4)nn3)c2C)cc1` reads “inactive”; that for `CC(C)NC(=O)C(=O)N/N=C/c1ccco1`, “inactive”; that for `COc1cccc(CNC(=O)Cn2c(=O)c3cccn3c3ccc(F)cc32)c1OC`, “inactive”.
Still for that read-out and setting: under `CC1=CC2=NC(=O)/C(=C/c3coc4ccccc4c3=O)C(=N)N2O1` stands 44.7 µM (active).
`O=C(C(=O)N1CCc2ccccc2C1)N1CCc2ccccc2C1`: the Potency entry is “inactive”.
`O=C(CN(C(=O)CNC(=O)c1cccs1)c1cccc(F)c1)NC1CCCCC1`: the Potency result is “inactive”.
With `Cn1c(=O)c2c(nc(NCCNC(=O)c3ccco3)n2Cc2ccccc2F)n(C)c1=O`, the Potency result was “inactive”.
The same measure, in the same setting: under `CC1CN(C(=S)SCC(=O)c2ccccc2)CC(C)O1` (stereo not drawn) stands 1.78 µM (active); under `O=C(Nc1cccc([N+](=O)[O-])c1)Nn1cnnc1`, “inactive”; under `CCCSc1ncc(Cl)c(C(=O)Nc2sc3c(c2C(=O)NCCOC)CCCC3)n1`, “inactive”.
The same measure, in the same setting: under `Cc1onc(-c2ccc(F)cc2F)c1C(=O)Nc1cccc(C(F)(F)F)c1` stands “inactive”; under `N#Cc1nc(/C=C/c2ccc(F)cc2)oc1NCc1ccc(F)cc1`, “inactive”; under `COc1ccccc1-n1c(SCC(=O)O)nc2sc3c(c2c1=O)CCC3`, “inactive”.
Consider `Cc1nc(-c2ccc(F)cc2)c(CC(=O)Nc2cccc(S(=O)(=O)N3CCOCC3)c2)s1`, for which the activity, negative = inhibition was 9.73% [at 0.501 µM] (inactive).
Regarding `Cc1ccc(-c2nn(-c3ccccc3)cc2/C=C2\SC(=S)N(CCCCCC(=O)O)C2=O)o1`, the Potency is 3.98 µM (active).
With `CC(C)(C)c1ccc(C(=O)NCC(c2ccc(Cl)cc2)N2CCOCC2)cc1` (stereo not drawn), the Potency entry was “inactive”.
As to `CCOc1ccccc1-n1c(SCC(=O)NCc2ccco2)nnc1-c1ccncc1`, the Potency entry was “inactive”.
`Cc1nc(N)nc(SCc2ccc([N+](=O)[O-])cc2)c1N`: the activity, negative = inhibition was -1.52% [at 12.7 µM] (inactive).
For `CCN(CC)C(=O)CN(c1cccc([N+](=O)[O-])c1)S(=O)(=O)c1ccccc1`, the activity, negative = inhibition is -1.93% [at 102 µM] (inactive).
As for `COc1ccccc1C(=O)OCc1cc(=O)n2nc(-c3cccs3)sc2n1`, the Potency entry was “inactive”.
Same read-out and setting: under `COc1ccc(OCC(=O)NNC(=O)c2ccc(-c3ccccc3)cc2)cc1` stands 79.4 µM (active).
Same read-out and setting: the result for `O=C(NC1CCCC1)C(=O)c1c[nH]c2ccccc12` reads “inactive”; that for `O=C(Nc1cccc(C(F)(F)F)c1)c1cnccn1`, “inactive”; that for `O=C(c1cc(-c2ccc(F)cc2)on1)N1CCN(c2ccc(F)cc2)CC1`, “inactive”.
Still for that read-out and setting: under `CC(=O)c1cccc(NC(=S)N2CCN(S(C)(=O)=O)CC2)c1` stands 44.7 µM (active); under `CCOC(=O)c1sc2nc(C)[nH]c(=O)c2c1C`, “inactive”.
In the case of `CC(Sc1nnc(C2CC2)n1C1CC1)C(=O)Nc1ccc(C(N)=O)cc1` (stereo not drawn), the activity, negative = inhibition was -5.65% [at 2.33 µM] (inactive).
On the same count and under the same terms, under `CCN(CC)CCCNC(=S)N(CCO)Cc1cc2cc3c(cc2[nH]c1=O)OCO3` stands -0.221% [at 102 µM] (inactive).
Consider `O=C(CN1C(=O)CCn2nc(-c3ccccc3)cc21)NCc1ccccc1`, for which the Potency entry was “inactive”.
On the same count and under the same terms, under `COC(=O)c1cnc(N2CCN(c3ccccc3OC)CC2)c2ccccc12` stands “inactive”; under `COc1ccc(C(=O)CC(=O)c2ccc(C)cc2)c(O)c1`, “inactive”.
On the same count and under the same terms, under `COC(=O)c1cc(NC2c3ccccc3C(=O)N2c2ccc(Cl)cn2)cc(C(=O)OC)c1` (stereo not drawn) stands “inactive”.
As to `O=C(c1cc(-c2ccc(O)cc2)on1)N1CCOCC1`, the Potency result is “inactive”.
Regarding `COc1ccc(-c2c(-c3ccc(OC)cc3O)nc(C)nc2C(F)(F)F)cc1`, the Potency result is “inactive”.
The same measure, in the same setting: under `CCOC(=O)/C=C/C(=O)OCC(=O)NC(c1ccccc1)c1ccccc1` stands “inactive”; under `O=C(Nc1nnc(S(=O)(=O)N2CCCCCC2)s1)c1cccc(Br)c1`, 8.91 µM (active); under `CCOc1ccc(N(CC)S(=O)(=O)N2CCCC(C(=O)Nc3ccc(C(C)=O)cc3)C2)cc1` (stereo not drawn), “inactive”.
As to `CC(=O)c1cc2c(cc1NC(=O)Cn1nc(-c3ccc(F)cc3)ccc1=O)OCO2`, the Potency entry is “inactive”.
Same read-out and setting: under `Brc1ccc(-c2csc(N/N=C/c3cccnc3)n2)cc1` stands 14.1 µM (active); under `CCOC(=O)C(Cc1ccc(N)cc1)N1C(=O)c2ccccc2C1=O` (stereo not drawn), 50.1 µM (active); under `CCC(NC(=O)C1CCCC1)c1ccc(C)cc1` (stereo not drawn), “inactive”.
On the same count and under the same terms, the result for `C=CCSc1ccc(S(=O)(=O)N2CCN(C)CC2)cn1` reads “inactive”.
On the same count and under the same terms, the result for `O=C(Nc1nnc(C2CC(=O)N(c3ccc(Cl)cc3)C2)s1)c1ccco1` (stereo not drawn) reads “inactive”.
Consider `S=C(Nc1ccc(Br)cc1Cl)NC1CCN(Cc2ccccc2)CC1`, for which the Potency entry is “inactive”.
Regarding `COc1ccccc1CCC(=O)NNC(=O)c1ccncc1`, the Potency entry was “inactive”.
Same read-out and setting: the result for `O=C(NCC(c1ccc(Cl)cc1)N1CCOCC1)c1ccccc1F` (stereo not drawn) reads “inactive”.
The same measure, in the same setting: the result for `CCn1c(SCC(=O)Nc2ccc3c(c2)OCCO3)nnc1C(C)C` reads “inactive”; that for `CC(C)NC(=O)/C(C#N)=C\c1ccc(N(C)C)c(Br)c1`, 39.8 µM (active); that for `O=C(NCCc1ccc(F)cc1)c1ccc(S(=O)(=O)N2CCCCC2)cc1`, “inactive”.
The same measure, in the same setting: under `Cc1ccc(F)cc1S(=O)(=O)Nc1cccc(C(=O)N2CCCC(C(N)=O)C2)c1` (stereo not drawn) stands “inactive”.

These data come from PubChem BioAssay AID504332 (National Center for Advancing Translational Sciences (NCATS), 2011).
